This passage reports growth yield results from the supplement of paper PMC8007513.

The subject of this assay is Trichoderma virens ATCC 9645. Briefly: growth yield (OD600) with compound + IPBC relative to untreated control; higher = less growth inhibition. As to conditions: compound concentration: 100 uM, IPBC concentration: 200 ng/ml. The procedure, abridged: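 A biocide at 200 ng ml^−1 was co-applied to some wells, and library compounds were present in all test wells at 100 μM final. The wells held 100 μl of Trichoderma virens ATCC 9645 spores at 15,000 spores ml^−1 in potato dextrose broth, grown at 30 °C in 96-well plates, with OD600 read at 40 h and 72 h. Results are relative growth against the control without either agent, averaged across duplicate screens.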

Where a name gives a salt, the structure may show the parent alone. ± gives the standard error. The whole screen tested about 1,300 compounds, of which about 130 (10%) showed an effect of 50% or more. Shown is part of a subset that was picked to be rich in strong results.

With `CCCCNc1c(C(=O)OCC)c(C)nc2c1cnn2CC` [Tracazolate hydrochloride] + CCCCNC(=O)OCC#CI [3-iodo-2-propynyl butylcarbamate (IPBC)], the growth yield by setting is: (40 h) 21.9%; (72 h) 53.7 ± 0.21%.
`CCCCNc1ccc(C(=O)OCCN(C)C)cc1` + CCCCNC(=O)OCC#CI [3-iodo-2-propynyl butylcarbamate (IPBC)]: the growth yield (40 h) came out at 81.5 ± 1.4% and the growth yield (72 h) turned out to be 88.2 ± 0.32%.
The like results for `CCCCNc1ccc(C(=O)OCCOCCOCCOCCOCCOCCOCCOCCOCCOC)cc1` [Benzonatate] + CCCCNC(=O)OCC#CI [3-iodo-2-propynyl butylcarbamate (IPBC)] were, in that order, 77.4 ± 1.1% and 83.27 ± 0.42%.
Turning to `CC(C)(S)C(N)C(=O)O` (racemic) [D,L-Penicillamine] + CCCCNC(=O)OCC#CI [3-iodo-2-propynyl butylcarbamate (IPBC)], the growth yield was determined as 94.8 ± 8.4% (40 h) and 94.2 ± 5.5% (72 h).
The like results for `COC1=CC(=O)C[C@@H](C)[C@]12Oc1c(Cl)c(OC)cc(OC)c1C2=O` [Griseofulvin] + CCCCNC(=O)OCC#CI [3-iodo-2-propynyl butylcarbamate (IPBC)] were, in that order, 48.8 ± 3.6% and 85.2 ± 1.1%.
With `CCC(=O)O[C@@H](O[P@](=O)(CCCCc1ccccc1)CC(=O)N1C[C@H](C2CCCCC2)C[C@H]1C(=O)O)C(C)C` [Fosinopril] + CCCCNC(=O)OCC#CI [3-iodo-2-propynyl butylcarbamate (IPBC)], the growth yield by setting is: (40 h) 86.9 ± 9.1%; (72 h) 94.8 ± 7.3%.
As to `CC(C)(C)CC(C)(C)c1ccc(OCCOCC[N+](C)(C)Cc2ccccc2)cc1` [Benzethonium chloride] + CCCCNC(=O)OCC#CI [3-iodo-2-propynyl butylcarbamate (IPBC)], the growth yield reads like this: (40 h) 3.18 ± 0.32%; (72 h) 2.52 ± 0.42%.
The like results for `Cc1cc(C(C)(C)CC(C)(C)C)ccc1OCCOCC[N+](C)(C)Cc1ccccc1` [Methyl benzethonium chloride] + CCCCNC(=O)OCC#CI [3-iodo-2-propynyl butylcarbamate (IPBC)] were, in that order, 2.86 ± 0.64% and 2.62 ± 0.1%.
As for `C[N+](C)(CCOc1ccccc1)Cc1ccccc1.O=C([O-])c1cc2ccccc2cc1O` [Bephenium hydroxynaphthoate] + CCCCNC(=O)OCC#CI [3-iodo-2-propynyl butylcarbamate (IPBC)], the growth yield (40 h) was 63.5% and the growth yield (72 h) worked out at 85.3 ± 2.4%.
With `CCC(=O)O[C@]1(C(=O)SCF)[C@H](C)C[C@H]2[C@@H]3C[C@H](F)C4=CC(=O)C=C[C@]4(C)[C@@]3(F)[C@@H](O)C[C@@]21C` [Fluticasone propionate] + CCCCNC(=O)OCC#CI [3-iodo-2-propynyl butylcarbamate (IPBC)], the growth yield was 101 ± 0.64% (40 h) and 99.63 ± 0.42% (72 h).
